The target of the assay is Kelch-like ECH-associated protein 1 (Homo sapiens) + Nuclear factor erythroid 2-related factor 2 (Homo sapiens) (UniProt Q14145+Q16236). The experiment in a line: Keap1-Nrf2 protein-protein interaction inhibitors, dose response, biochemical, fluorescence polarization, cherry-picked samples (AID 588683).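 Further: Kelch domain of Keap1 binding a fluorescein-labelled 9mer Nrf2 peptide; more negative means stronger inhibition of peptide binding.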 To be noted: Keap1/Nrf2 peptide fluorescence polarization, plate reader; series mostly up to 26 µM. (Fluorescence polarisation rises when a labelled molecule tumbles more slowly, as on binding a larger partner.)

Entries with a potency or affinity are not part of this list. Active and inactive are the calls of the source. How the calls were made is not given here.

The values that follow come from PubChem BioAssay AID588683 (Broad Institute, 2011).

Chain of Kelch-like ECH-associated protein 1 (Homo sapiens) + Nuclear factor erythroid 2-related factor 2 (Homo sapiens) (Q14145 whole entry, looked up, the tested form may be a part): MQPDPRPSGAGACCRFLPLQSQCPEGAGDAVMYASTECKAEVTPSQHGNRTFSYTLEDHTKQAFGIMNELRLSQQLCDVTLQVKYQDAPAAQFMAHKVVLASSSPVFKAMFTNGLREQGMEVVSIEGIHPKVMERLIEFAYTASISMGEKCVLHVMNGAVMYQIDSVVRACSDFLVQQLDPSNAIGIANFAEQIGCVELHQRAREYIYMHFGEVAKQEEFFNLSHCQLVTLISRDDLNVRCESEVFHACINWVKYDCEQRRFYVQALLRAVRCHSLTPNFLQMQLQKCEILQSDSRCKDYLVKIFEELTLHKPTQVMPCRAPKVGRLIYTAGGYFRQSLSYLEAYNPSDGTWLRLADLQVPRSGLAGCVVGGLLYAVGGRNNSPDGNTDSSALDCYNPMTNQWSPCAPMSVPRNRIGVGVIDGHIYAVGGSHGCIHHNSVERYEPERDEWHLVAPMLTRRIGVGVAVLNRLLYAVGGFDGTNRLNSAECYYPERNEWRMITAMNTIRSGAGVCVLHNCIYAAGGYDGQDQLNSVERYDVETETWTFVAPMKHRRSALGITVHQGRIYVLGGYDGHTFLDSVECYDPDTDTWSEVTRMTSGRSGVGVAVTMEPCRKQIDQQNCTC
Chain of Kelch-like ECH-associated protein 1 (Homo sapiens) + Nuclear factor erythroid 2-related factor 2 (Homo sapiens) (Q16236 whole entry, looked up, the tested form may be a part): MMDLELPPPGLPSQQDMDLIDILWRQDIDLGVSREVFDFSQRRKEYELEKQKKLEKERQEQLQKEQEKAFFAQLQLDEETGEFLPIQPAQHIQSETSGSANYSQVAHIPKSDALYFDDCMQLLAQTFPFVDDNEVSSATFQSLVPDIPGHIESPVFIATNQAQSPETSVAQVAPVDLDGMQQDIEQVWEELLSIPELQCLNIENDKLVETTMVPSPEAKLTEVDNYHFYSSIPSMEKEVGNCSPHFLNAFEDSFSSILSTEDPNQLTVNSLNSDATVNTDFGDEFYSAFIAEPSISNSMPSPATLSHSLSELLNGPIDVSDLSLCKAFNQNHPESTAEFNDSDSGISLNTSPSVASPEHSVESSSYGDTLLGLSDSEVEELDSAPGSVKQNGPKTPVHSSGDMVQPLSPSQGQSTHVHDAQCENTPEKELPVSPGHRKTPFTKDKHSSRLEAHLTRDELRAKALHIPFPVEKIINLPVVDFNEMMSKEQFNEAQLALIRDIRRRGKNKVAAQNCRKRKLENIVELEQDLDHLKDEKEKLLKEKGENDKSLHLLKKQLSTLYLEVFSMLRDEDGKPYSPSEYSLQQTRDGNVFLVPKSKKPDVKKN

On to `COc1cc(/C=C/C(=O)OCC(=O)c2ccc3c(c2)NC(=O)CO3)ccc1OC(F)F`, for which the result was inactive.

Consider `Cc1ccc(C2=CC(c3cccs3)n3nnnc3N2)cc1` (stereo unspecified), for which the result was inactive.

As for `Cc1cc(NC(=O)CSc2nnc(-c3ccncc3)n2C)n(-c2ccccc2)n1`, the outcome was inactive.

For the compound `Cc1cscc1NC(=O)/C=C/C(=O)O`, the result was inactive.

In the case of `CC1(C)CC(=O)C2=C(C1)OC(N)=C(C#N)C2c1cc2c(cc1[N+](=O)[O-])OCO2` (stereo unspecified), the result was inactive.

On to `O=C1NC(c2cc(Cl)cc([N+](=O)[O-])c2O)Nc2ccccc21` (stereo unspecified), for which the result was inactive.

`N/C(=N/OC(=O)c1ccc(Cl)cc1)c1ncc([N+](=O)[O-])s1`: the outcome was inactive.

Regarding `CCCCC(CC)C(=O)Oc1ccc(O)c(C(C)(C)C)c1` (stereo unspecified), the result was inactive.

As to `N=c1c(C(=O)NC2CCCC2)cc2c(=O)n3ccccc3nc2n1Cc1ccccc1`, the outcome was inactive.

As for `CCOC(=O)C1=C(CSc2nc3c(cc2C#N)CN(C)CC3)OC(N)=C(C#N)C1c1ccncc1` (stereo unspecified), the result was inactive.

As for `CC1(C)CC(=O)C2=C(C1)OC1=C(C2)C(=O)CC(C)(C)C1`, the result was inactive.

Take `O=C1CC(Cc2ccc(Cl)cc2)C(=O)N1c1cc(Cl)ccn1` (stereo unspecified): the outcome was inactive.

Turning to `COc1ccc(OC)c(S(=O)(=O)Nc2ccc(F)cc2)c1`, the outcome was inactive.

In the case of `CCc1cc[n+](-c2nc([O-])sc2C=O)cc1`, the outcome was inactive.

With `CCOC(=O)c1c(NC(=O)CN2CCN(S(=O)(=O)c3cc(Cl)ccc3Cl)CC2)sc(C(=O)N(C)C)c1C`, the outcome was inactive.

As to `C=CCn1cccc(C(=O)Nc2ccc(OC)c(Cl)c2)c1=O`, the result was inactive.

Consider `c1ccc(-n2ncc3c(NCC4CCCO4)ncnc32)cc1` (stereo unspecified), for which the outcome was inactive.

In the case of `Cc1ccc(Cn2c(=N)c(C(=O)NC3CCCC3)cc3c(=O)n4ccccc4nc32)cc1`, the outcome was inactive.

In the case of `Cc1ccc2oc(=O)c3cnn(CC(=O)NCCC(C)C)c3c2c1`, the result was inactive.

For `COc1cc2c3nnc(-c4ccc(F)cc4)c-3cn(Cc3ccccc3F)c2cc1OC`, the outcome was inactive.

Turning to `O=C(NNc1cc(Cl)ccc1Cl)c1cccs1`, the outcome was inactive.

For `CC(C(=O)O)N1C(=O)/C(=C/C=C/c2ccco2)SC1=S` (stereo unspecified), the outcome was inactive.

Turning to `CCOc1ccc(S(=O)(=O)Nc2cccc(C(=O)NCCCn3ccnc3)c2)cc1`, the result was inactive.

Regarding `CCc1cc(C(=O)c2ccc(OC)cc2)c(N)s1`, the result was inactive.

On to `CC1CCN(c2ccc3c(c2)S(=O)(=O)c2ccccc2C3=O)CC1`, for which the outcome was inactive.

Take `O=C(O)c1cc(N2N=C(C(F)(F)F)/C(=C/C=C/c3ccco3)C2=O)ccc1Cl`: the result was inactive.

For `COc1cc(C#Cc2c(C=O)n(C)c3ccccc23)cc(OC)c1`, the result was inactive.

For `Cc1sc2ccccc2[n+]1CC(=O)c1ccccc1`, the result was inactive.

For the compound `Cn1ccnc1Sc1cc(NCCCO)c([N+](=O)[O-])c2nonc12`, the outcome was inactive.

Take `CSc1nsc2nc(=O)c(/C=C3\C=Nc4ccccc43)c(N)n12`: the outcome was inactive.

With `Clc1ccc(-c2noc(CN3CCOCC3)n2)cc1`, the result was inactive.

As for `CCN(CC)c1ccc(C2Nc3cccc4cccc(c34)N2)cc1`, the result was inactive.

On to `O=C(CSCC(=O)Nc1ccccc1)N/N=C/c1c(O)ccc2ccccc12`, for which the outcome was inactive.

As for `Cc1ccc(O)c(C(=O)c2cnc3c(c2)c(C)nn3-c2ccccc2)c1`, the outcome was inactive.

As for `COCCCn1c(=NC(=O)c2ccccc2)c(C#N)cc2c(=O)n3cccc(C)c3nc21`, the outcome was inactive.

On to `CNc1nnc(SCC(=O)c2cc(C)n(C3CC3)c2C)s1`, for which the result was inactive.

With `N#Cc1c(SCC(=O)Nc2nncs2)sc2c(O)cc(=O)[nH]c12`, the outcome was inactive.

Consider `COc1cccc(C2=CC(c3cccs3)n3nnnc3N2)c1` (stereo unspecified), for which the outcome was inactive.

As to `CC(C)C1OC2(C)OC(=N)C1(C#N)C(C#N)(C#N)C2c1ccccc1` (stereo unspecified), the outcome was inactive.

For `CCC(CNc1cc(OC)cc2cccnc12)NC1CCCCC1` (stereo unspecified), the outcome was inactive.

For the compound `COc1ccc(/C=c2\s/c(=C(/C#N)C(=O)NCc3ccco3)n(-c3ccccc3)c2=O)cc1`, the result was inactive.

`Nc1nc(SCC(=O)Nc2cc(C(F)(F)F)ccc2N2CCOCC2)n[nH]1`: the outcome was inactive.

Consider `O=C(CN1CCN(C(=O)CNC(=O)c2ccc3c(c2)OCO3)CC1)Nc1ccc(F)cc1`, for which the result was inactive.

Consider `Cc1ccc(NC(=O)CN2C(=O)NC3(CCCCCC3)C2=O)cc1Cl`, for which the result was inactive.

For the compound `COc1cc(NC(=O)CSc2nc3cc(C)ccc3cc2C)c(C(=O)O)cc1OC`, the result was inactive.

Turning to `COc1ccc(C2c3ccc(O)cc3Oc3ncn(CCCO)c(=N)c32)cc1OC` (stereo unspecified), the result was inactive.

For the compound `CCOCCCn1c(=NC(=O)c2cccs2)c(C#N)cc2c(=O)n3cccc(C)c3nc21`, the result was inactive.

For `COc1ccc(C2OC34CCCCC3C(C#N)(C#N)C2(C#N)C(=N)O4)cc1` (stereo unspecified), the result was inactive.

For `CCN1CCN(S(=O)(=O)c2ccc(Cl)c(C(=O)NC3CCC(C)CC3)c2)CC1` (stereo unspecified), the outcome was inactive.

In the case of `CCOc1ccc2noc3c2c1C(=O)c1ccccc1-3`, the result was inactive.

In the case of `COC(=O)c1ccc(OC(=O)CN2C(=O)c3ccccc3C2=O)cc1`, the result was inactive.

For the compound `CN(C)c1ccc2cc(S(=O)(=O)O)cc(O)c2c1`, the outcome was inactive.

Consider `CCCCC1OC23CCCCC2C(C#N)(C#N)C1(C#N)C(=N)O3` (stereo unspecified), for which the result was inactive.

As to `CN1CC=C2C(C#N)=C(N)C(C#N)(C#N)C(c3ccsc3)C2C1` (stereo unspecified), the result was inactive.

`COc1ccc(C2=CC(c3ccco3)n3ncnc3N2)cc1` (stereo unspecified): the outcome was inactive.

On to `CCOC(=O)c1c(C)[nH]c(C(=O)COC(=O)c2cccnc2Cl)c1C`, for which the outcome was inactive.

As for `O=C(CSc1nc2ccccc2c(=O)n1CCCN1CCOCC1)Nc1ccccc1OC(F)F`, the result was inactive.

Regarding `CN(C)c1ccc(/C=N/NC(=O)CCC(=O)NCc2ccccc2)cc1`, the result was inactive.

`O=C1C(=Cc2ccco2)CCC1=Cc1ccco1`: the outcome was inactive.

As for `COc1ccc(-c2cc(C(F)(F)F)c3c(N)c(C(=O)NCCSC)sc3n2)cc1`, the result was inactive.

For the compound `O=C(CCCN1C(=O)/C(=C\c2ccco2)SC1=S)Nc1ccc(O)cc1C(=O)O`, the outcome was inactive.

Consider `N#C/C(=C\c1ccc[nH]1)C(=O)N1CCCCC1`, for which the outcome was inactive.

On to `CCC(C)(C)n1nnnc1C(c1cc2ccc(OC)cc2[nH]c1=O)N1CCc2ccccc2C1` (stereo unspecified), for which the result was inactive.

On to `Cc1cc[n+](-c2[nH]c(=O)sc2/C=N/NC([S-])=Nc2ccccc2)cc1`, for which the result was inactive.

Take `Cc1[nH]nc2c1C(CC(C)C)C(C#N)=C(N)O2` (stereo unspecified): the result was inactive.

Turning to `CC(OC(=O)c1ccc([N+](=O)[O-])o1)C(=O)NC1CCCCC1C` (stereo unspecified), the outcome was inactive.

On to `O=[N+]([O-])c1cncc([N+](=O)[O-])c1Nc1cccc(O)c1`, for which the result was inactive.

Turning to `O=C(NNc1ncnc2sccc12)c1ccc(Cl)cc1`, the result was inactive.

For `CC(C)Cn1c(N)c(C(=O)CSc2nnc(-c3ccco3)n2C)c(=O)n(C)c1=O`, the outcome was inactive.

For the compound `CCn1nnnc1SCC(=O)N(C)C1CCS(=O)(=O)C1` (stereo unspecified), the result was inactive.

Regarding `CCOC(=O)c1ccc2ncc(C(=O)OCC)c(NCCN(C)C)c2c1`, the result was inactive.

In the case of `Cc1nc(NS(=O)(=O)c2ccccc2)sc1NC(=O)OCCN(C)C`, the outcome was inactive.

As to `COc1ccccc1N(C)S(=O)(=O)c1ccc(C(=O)NCc2ccccc2CN2CCCC2)cc1`, the outcome was inactive.

Turning to `CC[C@H](C)[C@H](NC(=O)OCc1ccccc1)C(=O)OCC(=O)N1CCN(c2ccc(F)cc2)CC1`, the outcome was inactive.

In the case of `C=CCOC(=O)C1=C[C@H](c2csc3ccccc23)C[C@H](OCc2ccc(CO)cc2)O1`, the outcome was inactive.

`O=c1[nH]c(=S)[nH]c2c1C(c1ccc(Br)cc1)c1c([nH]c(=S)[nH]c1=O)O2`: the outcome was inactive.
